target: VAX1; assay: pooled miR-30 sensor sort-seq; sequence = guide strand; settings: shRNA
Note: reference of the scale not given here.

Row | Sequence | sensor-assay potency score (higher = more potent)
1 | TTCTTCTGCTTGGTGCGCCGGT | -0.49
2 | TTACTTTTGTTACAATCCTCAG | -1.22
3 | TACTTTTGTTACAATCCTCAGC | -0.412
4 | TTCTTTTGTTTTTTTATCCCGC | -0.672
5 | TTTTGTTTTTTTATCCCGCGTT | -0.396
6 | TGGAACTCCATCTCCAGCCGAT | -1
7 | TTTACTTTTGTTACAATCCTCA | -0.228
8 | TCTCGGACCAGGATCCGGCGGC | -0.716
9 | TTTGTTTTTTTATCCCGCGTTT | -0.944
10 | TTGGGCAGGATGATCTCTCGGA | -0.0889
11 | TTCTTTATTGTTGGTCCGGGAG | -1.06
12 | TTTTGTTACAATCCTCAGCAGC | -0.447

target: VDAC1; assay: as above; settings: shRNA

Row | Sequence | sensor-assay potency score (higher = more potent)
13 | TTTTGTTTTCAAATCAAGCTTT | -0.155
14 | TTCTCTGTAAACGTCAGGCCGT | -0.7
15 | TCTTCCACAGTAATCTCGGTGC | -0.38
16 | TTCACTTTAGCCGAGAAGCAGG | -0.473
17 | TAGTGTATTGTCGGTATTCCAT | -0.621
18 | ATTCACATTAGTGTGAAGCTGG | 0.0233
19 | TCTGAGTGTATCCTAAACCTAT | -0.562
20 | TTTGTTTTCAAATCAAGCTTTA | -0.535
21 | TAGGTGAGAAGGATGAATCGAA | 0.744
22 | TTACTGTTTCCTGCTGTCCAGG | -1.19
23 | TATCCTAAACCTATCAGGCTGG | -0.545
24 | TTAGAGTCTGAGTGTATCCTAA | -0.253

target: VDAC3; assay: as above; settings: shRNA

Row | Sequence | sensor-assay potency score (higher = more potent)
25 | TCTATATCAACATTACTGCCAA | -0.2
26 | TTCAGGTCTATCTTGACCATGC | -0.432
27 | TTCATTTCTCTTCACTTCCAGG | -0.789
28 | TAGAGTATTGTCTGTGTTCCAT | -0.216
29 | TTATATTTGGTTTCTAGGTTGC | -0.0958
30 | TTTCAGGTCTATCTTGACCATG | -1.45
31 | TTGGTTTTCAGGTCTATCTTGA | 0.398
32 | TCCTTTGTTGAAGACATCCTTA | -0.879
33 | TCTGGTAGATAGAACCTCCAAA | -0.313
34 | TTGTCTGTGTTCCATTTCTGGG | -1.15
35 | TTCAATCTTCTCATTCACCTTC | 0.828
36 | TATCAGTGTAAGCATGACCAGA | -0.976

target: VGLL2; assay: as above; settings: shRNA

Row | Sequence | sensor-assay potency score (higher = more potent)
37 | TTACTTCTCTACCACAGTCTTA | -0.551
38 | TTGTCTAACAACAGCTGCATTT | -1.41
39 | TTGGATTTGCTCTTTCAGCAGC | -0.344

— the OligoGym collection
